Source: PubChem BioAssay (Tox21)
Where “and” joins values, the source holds several entries; their conditions need not be identical. Equal values may be shown once. Results filed as inconclusive are left out. More than one record can exist for a structure, and the calls need not agree. Calls of active or inactive are those of the source. Unless noted, calls follow the shape of the full dose curve.

Legend:
[1] = Nuclear factor erythroid 2-related factor 2/antioxidant responsive element (Nrf2/ARE) small molecule agonists: qHTS cell viability counter screen in human keratinocytes (AID 1919968; active = well fitted curve in the direction sought with a large enough effect in the repeat runs; an effect the other way counts as inactive or inconclusive; also: nearly all actives have a fitted effect of over 55% in size; also: potency is read from the fitted curve at half-maximal effect)
In short: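 CellTiter-Fluor fluorescence, read 1 h after reagent, gave viability in the same wells as the ARE-luciferase assay. KeratinoSens cells (1,500/well) had 23 h compound exposure at 37 C/5% CO2 following 5 h plating.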

[2] = Nuclear factor erythroid 2-related factor 2/antioxidant responsive element (Nrf2/ARE) small molecule agonists: luciferase reporter gene qHTS assay in human keratinocytes (AID 1919969); also: nearly all actives have a fitted effect of over 35% in size
[3] = biological target: Gonadotropin-releasing hormone receptor (Homo sapiens) (UniProt P30968); assay: Human gonadotropin-releasing hormone receptor (GnRHR) small molecule agonists, calcium flux assay in GnRHR-HEK293 cells (AID 1920063); also: nearly all actives have a fitted effect of over 35% in size
Chain of Gonadotropin-releasing hormone receptor (Homo sapiens) (P30968 whole entry, looked up): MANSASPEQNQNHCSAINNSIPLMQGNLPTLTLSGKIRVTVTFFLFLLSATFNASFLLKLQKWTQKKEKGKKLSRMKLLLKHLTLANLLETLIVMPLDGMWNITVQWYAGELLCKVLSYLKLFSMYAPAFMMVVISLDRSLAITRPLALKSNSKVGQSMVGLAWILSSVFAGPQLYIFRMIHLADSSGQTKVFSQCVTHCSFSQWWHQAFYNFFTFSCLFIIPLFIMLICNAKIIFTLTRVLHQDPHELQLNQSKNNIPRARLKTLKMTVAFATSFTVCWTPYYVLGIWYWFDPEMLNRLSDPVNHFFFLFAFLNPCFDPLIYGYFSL
In short: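 Agonist mode: compounds at 15 concentrations, in triplicate, went onto calcium dye-loaded GnRHR-HEK293 cells. Intracellular calcium was then followed as 480/540 nm fluorescence at 1 s intervals over 3 min.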

[4] = biological target: KiSS-1 receptor (Homo sapiens) (UniProt Q969F8); assay: Human kisspeptin (KISS1R) small molecule agonists, calcium flux assay in KISS1R-HEK293 cells (AID 1920064; active = well fitted curve in the direction sought with a large enough effect in the repeat runs; an effect the other way counts as inactive or inconclusive)
Chain of KiSS-1 receptor (Homo sapiens) (Q969F8 whole entry, looked up): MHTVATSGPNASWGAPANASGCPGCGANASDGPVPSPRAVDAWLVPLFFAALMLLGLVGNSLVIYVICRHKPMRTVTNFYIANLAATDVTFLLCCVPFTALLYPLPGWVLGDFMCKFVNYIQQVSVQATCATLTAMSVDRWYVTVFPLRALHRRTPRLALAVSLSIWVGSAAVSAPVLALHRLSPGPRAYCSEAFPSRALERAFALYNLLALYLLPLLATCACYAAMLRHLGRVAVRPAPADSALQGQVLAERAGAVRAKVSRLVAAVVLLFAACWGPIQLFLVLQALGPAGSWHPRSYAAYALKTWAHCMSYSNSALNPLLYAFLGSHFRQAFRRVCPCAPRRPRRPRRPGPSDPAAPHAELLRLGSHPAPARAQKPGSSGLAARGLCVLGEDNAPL
In short: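 Agonist mode: intracellular calcium rise tracked at 1 s intervals over 3 min (480/540 nm) immediately after compound addition to dye-loaded KISS1R-HEK293 stable cells. Each compound tested at 15 concentrations in triplicate.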

[5] = G protein-coupled receptor (GPCR) small molecule agonists, calcium flux assay: HEK293 wild type cell line counter screen (AID 1920065)
In short: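 Calcium flux counter screen: compound added in agonist mode at 15 concentrations in triplicate to dye-loaded parental HEK293 cells. Fluorescence (480/540) read kinetically for 3 min; ATP served as positive control.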

[6] = p53 small molecule agonists, cell-based qHTS assay with human liver microsomes (AID 1963577);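 also: p53 response element beta-lactamase reporter cells with liver microsomes plus NADPH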
In short: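 With metabolic activation: human liver microsomes (0.5 mg/mL final) plus NADPH (0.5 mg/mL final) added alongside compounds to p53RE-bla cells; 16 h 37 C exposure; beta-lactamase read by LiveBLAzer fluorescence.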

[7] = p53 small molecule agonists, cell-based qHTS assay with rat liver microsomes (AID 1963578); also: potency is read from the fitted curve at half-maximal effect
In short: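 Metabolic activation by rat liver microsomes and NADPH, each 0.5 mg/mL final, added right after compounds to p53RE-bla reporter cells (4,000/well, plated 5 h earlier). 16 h at 37 C, then LiveBLAzer substrate for 2 h at room temperature in the dark; fluorescence read-out.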

[8] = p53 small molecule agonists, cell-based qHTS assay with human liver microsomes: qHTS cell viability counter screen (AID 1963579); also: nearly all actives have a fitted effect of over 45% in size; also: potency is read from the fitted curve at half-maximal effect
In short: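 Metabolic activation used human liver microsomes and NADPH, both 0.5 mg/mL final, over 16 hours at 37 C on p53RE-bla cells (4,000/well). Cytotoxicity measured by CellTiter-Glo luminescence, 30 min at room temperature.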

[9] = p53 small molecule agonists, cell-based qHTS assay: qHTS cell viability counter screen (AID 1963581); also: nearly all actives have a fitted effect of over 45% in size
In short: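 Counter screen read by CellTiter-Glo luminescence (ATP content, 30 min at room temperature), run in the same wells as the beta-lactamase reporter read. HCT-116 p53RE-bla cells saw compounds for 16 h at 37 C.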

[10] = p53 small molecule agonists, cell-based qHTS assay (AID 1963582; active = well fitted activation curve with a large enough effect in the signal ratio in the repeat runs, not every such curve was filed as active; the % refers to the signal ratio)
In short: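 Read-out is beta-lactamase FRET fluorescence after 2 h at room temperature with LiveBLAzer B/G substrate. p53 response element-bla cells were treated 16 h at 37 C with compounds in DMSO, added 5 h after seeding.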

[11] = biological target: 5-hydroxytryptamine receptor 2A (Homo sapiens) (UniProt P28223); assay: 5-hydroxytryptamine receptor 2A (HTR2A) small molecule antagonists, cell-based qHTS assay (AID 1963586); also: nearly all actives have a fitted effect of over 45% in size
Chain of 5-hydroxytryptamine receptor 2A (Homo sapiens) (P28223 whole entry, looked up): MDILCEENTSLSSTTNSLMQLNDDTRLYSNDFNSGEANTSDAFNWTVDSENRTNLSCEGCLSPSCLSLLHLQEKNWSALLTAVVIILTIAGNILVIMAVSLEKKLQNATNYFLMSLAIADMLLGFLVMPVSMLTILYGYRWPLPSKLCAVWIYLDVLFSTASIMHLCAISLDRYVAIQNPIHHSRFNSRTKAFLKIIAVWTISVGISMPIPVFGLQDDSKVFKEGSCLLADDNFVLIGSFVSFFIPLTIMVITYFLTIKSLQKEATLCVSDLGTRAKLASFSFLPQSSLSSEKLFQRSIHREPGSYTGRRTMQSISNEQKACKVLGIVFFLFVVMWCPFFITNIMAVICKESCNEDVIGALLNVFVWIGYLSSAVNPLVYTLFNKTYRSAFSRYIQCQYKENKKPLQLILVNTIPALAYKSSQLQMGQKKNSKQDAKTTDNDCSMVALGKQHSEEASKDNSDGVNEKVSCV
In short: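 CHO cells stably expressing human HTR2A were plated for 18 h at 37 C, then loaded with calcium dye for 1 h. Compounds were preincubated 5 min at room temperature before DOI (4 nM solution) was added. Kinetic fluorescence was read for 3 min.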

[12] = biological target: 5-hydroxytryptamine receptor 2A (Homo sapiens) (UniProt P28223); assay: 5-hydroxytryptamine receptor 2A (HTR2A) small molecule agonists, cell-based qHTS assay (AID 1963587); also: nearly all actives have a fitted effect of over 30% in size; also: potency is read from the fitted curve at half-maximal effect
In short: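 CHO cells stably expressing human HTR2A, plated 18 h, loaded with calcium dye 1 h at 37 C. Agonist mode: compounds added and intracellular calcium fluorescence recorded kinetically for 2 min at 1 sec intervals.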

[13] = biological target: Muscarinic acetylcholine receptor M1 (Homo sapiens) (UniProt P11229); assay: Cholinergic receptor muscarinic 1 (CHRM1) small molecule agonists, cell-based qHTS assay (AID 1963589); also: nearly all actives have a fitted effect of over 35% in size
Chain of Muscarinic acetylcholine receptor M1 (Homo sapiens) (P11229 whole entry, looked up): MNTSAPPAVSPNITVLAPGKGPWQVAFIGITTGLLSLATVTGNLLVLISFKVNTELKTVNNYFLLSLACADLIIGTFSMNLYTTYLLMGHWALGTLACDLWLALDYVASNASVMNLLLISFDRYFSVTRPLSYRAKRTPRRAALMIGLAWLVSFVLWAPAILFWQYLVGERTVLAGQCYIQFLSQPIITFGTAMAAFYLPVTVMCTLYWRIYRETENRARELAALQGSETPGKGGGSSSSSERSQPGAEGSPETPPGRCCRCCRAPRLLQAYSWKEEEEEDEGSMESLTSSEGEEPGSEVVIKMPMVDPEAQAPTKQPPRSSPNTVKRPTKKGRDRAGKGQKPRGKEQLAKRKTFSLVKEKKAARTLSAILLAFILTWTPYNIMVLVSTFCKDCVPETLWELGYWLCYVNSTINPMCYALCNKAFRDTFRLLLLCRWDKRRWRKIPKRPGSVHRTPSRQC
In short: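 Agonist-mode calcium-flux screen: compounds at 15 concentrations, three independent runs, were pin-transferred onto dye-loaded human CHRM1-CHO cells. Fluorescence was then recorded kinetically every second over minutes.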

[14] = cAMP Responsive Elements (CRE) small molecule agonists, cell-based qHTS assay (AID 1963590)
In short: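 Agonist mode: compound added to CRE-bla HEK 293T cells (2,000/well, 18 h after plating) for 3 h at 37 C/5% CO2. Reporter activity detected via FRET beta-lactamase substrate, 2 h room-temperature loading.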

[15] = cAMP Responsive Elements (CRE) small molecule antagonists, cell-based qHTS assay (AID 1963591; active = well fitted inhibition curve with a large enough effect in the signal ratio in the repeat runs, not every such curve was filed as active; the % refers to the signal ratio; also: potency is read from the fitted curve at half-maximal effect)
In short: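 Antagonist mode: compounds are added alongside the adenylyl cyclase activator NKH477 (0.25 uM final) to CRE-bla HEK293T cells for 3 h. LiveBLAzer FRET substrate, 2 h at room temperature, reports bla expression.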

[16] = biological target: Beta-2 adrenergic receptor (Homo sapiens) (UniProt P07550); assay: Adrenergic beta2 receptor (ADRB2) small molecule antagonists, cell-based qHTS assay (AID 1963592); also: series mostly up to about 92 µM; nearly all actives have a fitted effect of over 50% in size
Chain of Beta-2 adrenergic receptor (Homo sapiens) (P07550 whole entry, looked up): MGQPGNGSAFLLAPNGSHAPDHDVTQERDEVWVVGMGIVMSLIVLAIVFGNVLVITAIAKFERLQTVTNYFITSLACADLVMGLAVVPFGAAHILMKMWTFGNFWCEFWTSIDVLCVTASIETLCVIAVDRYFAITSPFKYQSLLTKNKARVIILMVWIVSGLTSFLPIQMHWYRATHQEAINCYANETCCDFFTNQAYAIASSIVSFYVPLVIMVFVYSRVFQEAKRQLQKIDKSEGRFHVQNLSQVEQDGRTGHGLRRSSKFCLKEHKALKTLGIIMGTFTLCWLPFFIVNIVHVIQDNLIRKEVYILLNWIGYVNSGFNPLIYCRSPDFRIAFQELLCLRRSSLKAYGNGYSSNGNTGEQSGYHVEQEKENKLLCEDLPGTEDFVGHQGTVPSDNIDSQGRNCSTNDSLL
In short: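 Assay format: CHO-ADRB2 cells, 18-20hr seeding at 37C/5% CO2, then compound plus 1nM isoproterenol agonist mix for 0.5hr RT. Homogeneous time-resolved fluorescence cAMP detection after 1hr, expressed as 665/615 nm ratio.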

[17] = biological target: D(2) dopamine receptor (Homo sapiens) (UniProt P14416); assay: Dopamine D2 receptor (DRD2) small molecule agonists, cell-based qHTS assay (AID 1963594); also: nearly all actives have a fitted effect of over 35% in size
Chain of D(2) dopamine receptor (Homo sapiens) (P14416 whole entry, looked up): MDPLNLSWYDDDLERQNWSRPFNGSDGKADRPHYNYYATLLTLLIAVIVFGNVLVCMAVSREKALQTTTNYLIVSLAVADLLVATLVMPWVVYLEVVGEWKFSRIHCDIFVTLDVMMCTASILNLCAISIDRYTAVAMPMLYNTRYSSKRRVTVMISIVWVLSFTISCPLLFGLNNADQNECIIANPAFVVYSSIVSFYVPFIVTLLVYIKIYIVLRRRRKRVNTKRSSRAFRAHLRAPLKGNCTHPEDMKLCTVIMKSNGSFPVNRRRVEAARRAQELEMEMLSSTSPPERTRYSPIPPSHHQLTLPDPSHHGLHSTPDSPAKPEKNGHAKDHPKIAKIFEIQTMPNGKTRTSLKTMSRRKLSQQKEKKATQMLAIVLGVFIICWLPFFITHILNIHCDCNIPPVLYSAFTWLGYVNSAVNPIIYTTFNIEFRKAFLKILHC
In short: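 HEK293 cells stably expressing human DRD2, pre-treated with PDE inhibitor Ro20-1724 (0.1 mM final) and compound 10 min at room temperature, then stimulated with NKH477 (200nM […]) for 30 min. cAMP read by HTRF (665/620 nm).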

[18] = biological target: D(2) dopamine receptor (Homo sapiens) (UniProt P14416); assay: Dopamine D2 receptor (DRD2) small molecule antagonists, cell-based qHTS assay (AID 1963595; active = well fitted inhibition curve with a large enough effect in the signal ratio in the repeat runs, with a control signal flat; the % refers to the signal ratio)
In short: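 DRD2-HEK293; 0.1 mM Ro20-1724; cpd 10 min RT; NKH477 200 nM + quinpirole 12 nM, 30 min RT; HTRF cAMP (cAMP-d2/anti-cAMP cryptate), 665/620 nm ratio after 1 h.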

[19] = p53 small molecule agonists, cell-based qHTS assay with rat liver microsomes: qHTS cell viability counter screen (AID 1963580); also: nearly all actives have a fitted effect of over 45% in size; also: potency is read from the fitted curve at half-maximal effect
In short: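 Cytotoxicity counter screen: intracellular ATP measured by CellTiter-Glo luminescence in the same wells as the beta-lactamase reporter read, on HCT-116 p53RE-bla cells exposed 16 h at 37 C to compounds with rat liver microsomes and NADPH, each 0.5 mg/mL final.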

[20] = biological target: Muscarinic acetylcholine receptor M1 (Homo sapiens) (UniProt P11229); assay: Cholinergic receptor muscarinic 1 (CHRM1) small molecule antagonists, cell-based qHTS assay (AID 1963588); also: nearly all actives have a fitted effect of over 40% in size
In short: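 Compounds were tested at 15 concentrations in three independent runs. Dye-loaded CHRM1-CHO cells were exposed 5 min at room temperature before stimulation by acetylcholine added at 50nM. Intracellular calcium was read kinetically on FDSS for 3 min.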

Measured: Potency

CCCCCCO
inactive: [1] | [2] | [3] | [4] | [5] | [6] | [7] | [8] | [9] | [10] | [11] | [12] | [13] | [14] | [15] | [16] | [17] | [18]

COc1cc([C@H]2Oc3cc([C@H]4Oc5cc(O)cc(O)c5C(=O)[C@@H]4O)ccc3O[C@@H]2CO)ccc1O
inactive: [1] | [2] | [3] | [4] | [5] | [6] | [7] | [8] | [19] | [10] | [11] | [12] | [20] | [13] | [16] | [17] | [18]

Cn1c(=O)c2[nH]cnc2n(C)c1=O
inactive: [1] | [2] | [3] | [4] | [5] | [6] | [7] | [8] | [19] | [10] | [14] | [15] | [16] | [17] | [18]

Nc1ccc(S(=O)(=O)Nc2cnc3ccccc3n2)cc1
inactive: [1] | [2] | [3] | [4] | [5] | [6] | [7] | [8] | [9] | [10] | [11] | [12] | [20] | [13] | [14] | [15] | [16] | [17] | [18]

CCCN(CCC)S(=O)(=O)c1ccc(C(=O)O)cc1
inactive: [1] | [2] | [3] | [4] | [5] | [6] | [7] | [8] | [19] | [10] | [14] | [15] | [16] | [17] | [18]

CCCCCCCCCCCCOC(=O)c1cc(O)c(O)c(O)c1
10.9 µM (active) and inactive: [12]
inactive: [2] | [3] | [4] | [5] | [6] | [7] | [11] | [20] | [14] | [16] | [17]
active: [1] 30.5 µM and 27.3 µM | [8] 45.8 µM | [19] 40.6 µM | [15] 21.6 µM and 45.2 µM

Cc1cc(=O)oc2cc(O)ccc12
active: [7] 36.3 µM and 22.9 µM
inactive: [1] | [2] | [3] | [4] | [5] | [6] | [8] | [9] | [10] | [11] | [12] | [20] | [13] | [14] | [16] | [18]

O=C(O)CCCCCCCCC(=O)O
inactive: [1] | [2] | [3] | [4] | [5] | [6] | [7] | [8] | [19] | [10] | [11] | [12] | [20] | [13] | [14] | [16] | [17] | [18]

CN(C)C=O
inactive: [1] | [2] | [3] | [4] | [5] | [6] | [7] | [8] | [19] | [10] | [14] | [15] | [16] | [17] | [18]

O=C1c2c(O)cccc2Cc2cccc(O)c21
inactive: [1] | [2] | [3] | [4] | [5] | [6] | [7] | [8] | [9] | [10] | [11] | [12] | [20] | [13] | [14] | [15] | [17] | [18]

OC(CCl)CCl
inactive: [1] | [2] | [3] | [4] | [5] | [6] | [7] | [8] | [9] | [10] | [11] | [12] | [20] | [13] | [14] | [15] | [16] | [17] | [18]

C=CC(C)CCCC(C)(C)O (stereo unspecified)
inactive: [1] | [2] | [3] | [4] | [5] | [6] | [7] | [8] | [9] | [10] | [11] | [12] | [20] | [13] | [14] | [16] | [17] | [18]

CCCCCCCCC/C=C/CC1CC(=O)OC1=O (stereo unspecified)
inactive: [1] | [2] | [3] | [4] | [5] | [6] | [7] | [8] | [19] | [12] | [20] | [13] | [14] | [15] | [17] | [18]

CCc1cccc(CC)c1N
inactive: [1] | [2] | [3] | [4] | [5] | [6] | [7] | [8] | [9] | [10] | [11] | [12] | [20] | [13] | [14] | [15] | [16] | [17] | [18]

COC(=O)c1ccccc1
inactive: [1] | [2] | [3] | [4] | [5] | [6] | [7] | [8] | [9] | [10] | [11] | [12] | [20] | [13] | [14] | [15] | [16] | [17] | [18]

CCOC(=O)C(C#N)=C(c1ccccc1)c1ccccc1
inactive: [1] | [2] | [3] | [4] | [5] | [6] | [7] | [8] | [9] | [10] | [11] | [12] | [20] | [14] | [16] | [17] | [18]
